Reference: the supplement of paper PMC6555819

Legend:
Assay in all cases: PBM binding z-score (relative to random genomic background probes); higher = stronger binding; sequences stand for … in GC…GCGATTGACAGCGTAGAATGAAGG
[1] = system: PPARg:RXRa DBDmut IVT, anti-RXR (DBD mutation: RXRa K156A/R161A, NR concentration 270 nM, RXRa partner concentration 90 nM)
In short: (§1)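 Binding z-scores take random background probes as their reference. They come from custom Agilent 4×180K protein-binding microarrays incubated 1 h with ligand-free nuclear receptor dimers, with antibodies against each partner (one per run) detecting binding. Scanned fluorescence was regression-normalized.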

[2] = system: PPARg:RXRa IVT, anti-PPARg (NR concentration 270 nM, RXRa partner concentration 90 nM)
In short: as §1

[3] = system: PPARg DBDmut:RXRa IVT, anti-PPARg (DBD mutation: PPARg1 K132A/R137A, NR concentration 270 nM, RXRa partner concentration 90 nM)
In short: as §1

[4] = system: PPARg DBDmut IVT, anti-PPARg (DBD mutation: PPARg1 K132A/R137A, NR concentration 270 nM)
In short: as §1

[5] = system: PPARg homodimer (NR concentration 180 nM)
In short: as §1

[6] = system: PXR:RXRa (NR concentration 270 nM, RXRa partner concentration 90 nM)
In short: as §1

[7] = system: PXR homodimer (NR concentration 270 nM)
In short: as §1

[8] = system: RARa:RXR (NR concentration 270 nM, RXRa partner concentration 90 nM)
In short: as §1

[9] = system: RARa homodimer (NR concentration 270 nM)
In short: as §1

[10] = system: RARb:RXRa (NR concentration 270 nM, RXRa partner concentration 90 nM)
In short: as §1

| Sequence | PBM binding z-score [1] | PBM binding z-score [2] | PBM binding z-score [3] | PBM binding z-score [4] | PBM binding z-score [5] | PBM binding z-score [6] | PBM binding z-score [7] | PBM binding z-score [8] | PBM binding z-score [9] | PBM binding z-score [10] |
| --- | --- | --- | --- | --- | --- | --- | --- | --- | --- | --- |
| AGAATGTGGTTACCAAAGATCAGGGAAACGCTTG | 0.0362 | 0.248 | 0.393 | 0.266 | 0.264 | -0.353 | -0.342 | -0.178 | -0.0425 | -0.0731 |
| ATCTCTAGGAAAGACTCAGTTCAGTGAAGAACGC | -0.0594 | -0.318 | 0.245 | 0.852 | 0.978 | 0.737 | 1.37 | 0.199 | 0.964 | 0.144 |
| CTCGGAAGGTCGTGCTCAGGTGAGTATACCAAAC | 0.012 | 0.881 | -0.0386 | -0.266 | 0.944 | 1.55 | -0.228 | 2.36 | -0.507 | 2.5 |
| GTACCAAGGTGAATAGGTCGCTGATGAGTAGGCG | 1.89 | 2.89 | -0.721 | -0.6 | 0.508 | 0.271 | -0.637 | 1.34 | -0.0761 | 2.07 |
| CGAACGAGGGCATGAGTTCATAGCAAATGCCGAT | 3.09 | 2.4 | -0.0442 | -0.857 | 0.292 | 4.74 | 7.66 | 2.71 | -0.81 | 3.01 |
| ATATGTAGGTTAAGGGTCATTCGGGTTGGTTCGC | 7.7 | 8.1 | 6.59 | 4.92 | 8.66 | 6.02 | 3.75 | 6.67 | 3.12 | 3.43 |
| ACTAGTTGGTCAGCTGAGGTCCCACACAATTCGG | 0.847 | 1.02 | -0.38 | 1.01 | 0.419 | 0.0973 | -0.424 | 0.479 | -0.0479 | 0.921 |
| TAGCCTAGGTCATGCGTGCCAGTATAGTGTCGGC | 1.88 | 3.12 | 0.14 | 0.765 | 1.62 | 1.51 | -0.776 | 2.65 | -0.307 | 3.77 |
| AGATTGAGGTTATTAAGATCAGGGAATTGCGGTC | 2.3 | 2.34 | 0.654 | 0.969 | 1.25 | 1.32 | 0.669 | 1.33 | 0.972 | 1.41 |
| ATCGAAAGGTCGTGAGGTGAGAATACAGAAAGGC | 0.36 | 2.7 | 1.67 | 0.86 | 1.7 | 3.16 | 0.322 | 4.19 | 0.587 | 4.13 |
| ACTCGGAGGACAAAGTTCAGAGCTACGCCAGTGA | 0.00289 | 1.33 | -0.512 | -0.633 | 1.27 | 1.98 | 1.2 | 1.47 | 0.278 | 2.97 |
| CCTCGGAGGACAGAAGGTTAGAGCTGTCCGCTTT | -0.501 | -0.792 | -1.88 | -2.87 | -0.233 | -0.354 | -0.764 | 0.0468 | -1.07 | 1.12 |
| CATACAGGGTCAGCTCGGCCAGAGTAGGGACGGC | 0.771 | 2.11 | 1.08 | 0.134 | 0.989 | 2.02 | 0.0599 | 2.97 | 0.394 | 4 |
| ACAGACAGGTGATGAAGGTAAGTCAGGCTATCAT | 0.134 | 0.289 | 0.49 | -0.485 | -0.00799 | -0.348 | -0.234 | -0.203 | 0.26 | 0.27 |
| AGAATGAGGTTATTCAGATCAGGGAATTGCGGTC | 3.18 | 2.64 | 0.879 | 0.0193 | 0.501 | 1.8 | 0.717 | 1.98 | 0.495 | 1.68 |
| ATACCAAGGTGATCGGGAGGTCGTTGATACTAAC | 0.345 | 1.15 | 0.229 | 0.179 | 1.3 | 2.92 | 1.26 | 2.08 | 0.622 | 1.31 |
| CCGAATGGGGCAAGGTTACCATAACGCACAGCCA | 0.946 | 1.17 | -0.387 | -0.659 | 0.548 | 0.288 | -0.323 | 0.909 | -0.0739 | 1.75 |
| AGAACGAGGGCAATGAGTTGCTAGCACGGGTGGC | 3.04 | 2.38 | 0.736 | -0.0393 | -0.0603 | 0.451 | 0.523 | 0.256 | -0.567 | 1.98 |
| GCTCGGAGGACAAGGTCAGACCTTTGTCCGTAGA | -0.401 | 1.17 | -0.273 | -0.216 | 0.937 | 2.18 | -0.193 | 2.61 | -0.422 | 3.67 |
| GATATTAGTTGAAAGGGCAACCGAATGATTCTCG | 0.557 | 1.16 | 0.952 | 0.799 | 2.21 | 0.994 | 0.916 | 1.81 | 2.21 | 2.27 |
| CAAACTATGTCACCGGAAGGTCAAAGTCCGCATG | 5.08 | 5.25 | 0.711 | 1.64 | 3.93 | 4.29 | 2.1 | 4.93 | 2.43 | 3.7 |
| CTAGAAAGGTCGGTTGAGGTGAGTATACGGATAA | 0.237 | 1.18 | 0.0511 | 0.00122 | 1.34 | 3.37 | 0.245 | 2.6 | 0.889 | 3.03 |
| AACGAAAGGTCGTGAGGTGAGTATACAGAAAGGC | 0.775 | 2.28 | 0.36 | 0.0984 | 1.96 | 3.37 | 0.132 | 4.22 | 0.704 | 4.04 |
| CCTCGTTGGTCAGGAGGTCACACACCGGATATGA | 0.408 | 2.72 | 0.14 | 0.13 | 3.05 | 4.26 | 0.821 | 4.73 | 1.57 | 3.75 |
| CCTCTTAGTTGACCATAAGGGCAACCGAAGCTCG | 0.417 | 0.373 | 0.452 | -0.136 | 1.43 | 0.861 | 0.453 | 1.04 | 0.928 | 1.7 |
